Measurements as given in PubChem BioAssay (Tox21).
Values joined by “and” are separate entries in the source; they are usually repeats but may differ in a detail not shown here. Identical values can stand only once. Results filed as inconclusive are left out. Where a call stands in place of a potency, no number is given. The source holds several records for some structures; these can differ, active in one and inactive in another. Active and inactive are the calls of the source. Calls follow the shape of the dose curve; as a rule, active = well fitted curve in the direction sought with a large enough effect in the repeat runs; inconclusive = weak or mixed curves; inactive = no such curve, though single readings can be large; an effect the other way counts as inactive or inconclusive.

Experiments:
[1] = molecular target: Cytochrome P450 2C19 (Homo sapiens) (UniProt P33261); experiment: Cytochrome P450 Family 2 Subfamily C Member 19 (CYP2C19) small molecule antagonists: luciferase reporter qHTS assay (AID 1671197); also: nearly all actives have a fitted effect of over 65% in size; also: potency is read from the fitted curve at half-maximal effect; as to activity change, negative = inhibition: series mostly up to about 120 µM
Procedure, shortened: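 Light output is proportional to CYP2C19 activity: proluciferin substrate is converted to luciferin, then detected by a luciferin detection reagent that also stops the 1 h, 37C NADPH-driven reaction. Ketoconazole serves as positive control.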

[2] = molecular target: Cytochrome P450 2C9 (Homo sapiens) (UniProt P11712); experiment: Cytochrome P450 Family 2 Subfamily C Member 9 (CYP2C9) small molecule antagonists: luciferase reporter qHTS assay (AID 1671198); also: nearly all actives have a fitted effect of over 50% in size; also: potency is read from the fitted curve at half-maximal effect; as to activity change, negative = inhibition: series mostly up to about 120 µM
Procedure, shortened: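 Enzyme-substrate mix preincubated with compound 10 min at room temperature; reaction started with NADPH regeneration solution, 1 h 37C. Luminescent luciferin product read after 20 min detection reagent.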

[3] = molecular target: Cytochrome P450 1A2 (Homo sapiens) (UniProt P05177); experiment: Cytochrome P450 Family 1 Subfamily A Member 2 (CYP1A2) small molecule antagonists: luciferase reporter qHTS assay (AID 1671199); also: nearly all actives have a fitted effect of over 50% in size; also: potency is read from the fitted curve at half-maximal effect; as to activity change, negative = inhibition: series mostly up to about 120 µM
Procedure, shortened: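 Luminescence from luciferin formed by CYP1A2 from a proluciferin substrate, read 20 min after detection reagent. Compound was pre-incubated 10 min with enzyme-substrate, and reaction started with NADPH regeneration solution for 1 h at room temperature; furafylline control.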

[4] = molecular target: Voltage-gated inwardly rectifying potassium channel KCNH2 (Homo sapiens) (UniProt Q12809); experiment: Human Ether-a-go-go-Related Gene (hERG) channel small molecule antagonists: fluorescence cell-based qHTS assay (AID 1671200); also: nearly all actives have a fitted effect of over 50% in size; also: potency is read from the fitted curve at half-maximal effect;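 as to activity change, negative = inhibition: hERG-expressing U2OS cells given a thallium stimulus after FluxOR II dye loading; series mostly up to about 77 µM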
Procedure, shortened: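 Thallium served as the potassium surrogate; its influx into dye-loaded U2OS cells carrying the channel was measured by fluorescence over 2 min.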

[5] = molecular target: Cytochrome P450 3A4 (Homo sapiens) (UniProt P08684); experiment: Cytochrome P450 Family 3 Subfamily A Member 4 (CYP3A4) small molecule antagonists: luciferase reporter qHTS assay (AID 1671201); also: series mostly up to about 120 µM; nearly all actives have a fitted effect of over 50% in size
Procedure, shortened: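 Relative luminescence units after 20 min with luciferin detection reagent served as read-out. Beforehand, CYP3A4 turned over a proluciferin substrate for 1 h at room temperature with NADPH regeneration, following 10 min compound preincubation.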

Chain of Cytochrome P450 3A4 (Homo sapiens) (P08684 whole entry, looked up): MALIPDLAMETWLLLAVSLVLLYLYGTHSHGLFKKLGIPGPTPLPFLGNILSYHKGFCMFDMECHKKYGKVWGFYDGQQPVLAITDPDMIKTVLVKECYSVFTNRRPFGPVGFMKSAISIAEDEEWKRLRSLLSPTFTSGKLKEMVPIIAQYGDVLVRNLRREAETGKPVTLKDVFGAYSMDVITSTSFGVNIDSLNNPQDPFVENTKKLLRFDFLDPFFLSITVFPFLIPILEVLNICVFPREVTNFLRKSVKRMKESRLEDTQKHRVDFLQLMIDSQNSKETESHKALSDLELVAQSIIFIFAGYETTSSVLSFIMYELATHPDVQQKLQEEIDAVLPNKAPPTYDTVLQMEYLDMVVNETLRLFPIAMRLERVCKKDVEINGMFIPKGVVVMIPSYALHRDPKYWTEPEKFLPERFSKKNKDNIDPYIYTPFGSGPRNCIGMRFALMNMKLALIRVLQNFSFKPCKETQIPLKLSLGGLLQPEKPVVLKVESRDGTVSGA
Chain of Voltage-gated inwardly rectifying potassium channel KCNH2 (Homo sapiens) (Q12809 whole entry, looked up): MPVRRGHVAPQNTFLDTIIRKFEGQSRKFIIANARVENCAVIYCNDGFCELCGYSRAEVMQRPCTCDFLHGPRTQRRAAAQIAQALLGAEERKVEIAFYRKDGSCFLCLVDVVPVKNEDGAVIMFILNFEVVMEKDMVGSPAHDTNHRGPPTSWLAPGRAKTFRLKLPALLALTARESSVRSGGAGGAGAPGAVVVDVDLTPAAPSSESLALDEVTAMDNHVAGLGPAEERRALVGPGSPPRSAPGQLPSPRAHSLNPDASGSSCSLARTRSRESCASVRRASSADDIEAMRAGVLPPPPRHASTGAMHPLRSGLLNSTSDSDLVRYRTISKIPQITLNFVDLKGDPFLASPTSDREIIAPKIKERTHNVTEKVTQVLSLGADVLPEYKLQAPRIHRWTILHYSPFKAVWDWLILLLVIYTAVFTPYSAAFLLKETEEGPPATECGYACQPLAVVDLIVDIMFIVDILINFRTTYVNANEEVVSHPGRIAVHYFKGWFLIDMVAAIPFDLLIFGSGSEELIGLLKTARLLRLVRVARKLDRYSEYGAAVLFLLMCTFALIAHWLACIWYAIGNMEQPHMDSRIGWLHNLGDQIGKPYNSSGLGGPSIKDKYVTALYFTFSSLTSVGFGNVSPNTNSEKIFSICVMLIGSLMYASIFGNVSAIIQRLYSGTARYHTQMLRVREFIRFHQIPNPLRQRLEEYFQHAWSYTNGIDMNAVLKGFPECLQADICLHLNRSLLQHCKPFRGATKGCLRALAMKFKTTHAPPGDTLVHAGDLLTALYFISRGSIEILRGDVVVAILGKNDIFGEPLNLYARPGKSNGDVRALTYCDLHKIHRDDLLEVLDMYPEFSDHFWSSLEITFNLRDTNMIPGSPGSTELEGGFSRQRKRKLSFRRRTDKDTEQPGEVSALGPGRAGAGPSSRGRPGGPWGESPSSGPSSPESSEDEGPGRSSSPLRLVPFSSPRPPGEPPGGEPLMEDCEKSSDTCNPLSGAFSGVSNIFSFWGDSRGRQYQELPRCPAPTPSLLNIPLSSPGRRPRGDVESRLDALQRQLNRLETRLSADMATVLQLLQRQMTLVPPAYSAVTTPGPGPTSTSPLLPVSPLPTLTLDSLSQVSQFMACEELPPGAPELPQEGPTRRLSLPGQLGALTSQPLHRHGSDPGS
Chain of Cytochrome P450 2C19 (Homo sapiens) (P33261 whole entry, looked up): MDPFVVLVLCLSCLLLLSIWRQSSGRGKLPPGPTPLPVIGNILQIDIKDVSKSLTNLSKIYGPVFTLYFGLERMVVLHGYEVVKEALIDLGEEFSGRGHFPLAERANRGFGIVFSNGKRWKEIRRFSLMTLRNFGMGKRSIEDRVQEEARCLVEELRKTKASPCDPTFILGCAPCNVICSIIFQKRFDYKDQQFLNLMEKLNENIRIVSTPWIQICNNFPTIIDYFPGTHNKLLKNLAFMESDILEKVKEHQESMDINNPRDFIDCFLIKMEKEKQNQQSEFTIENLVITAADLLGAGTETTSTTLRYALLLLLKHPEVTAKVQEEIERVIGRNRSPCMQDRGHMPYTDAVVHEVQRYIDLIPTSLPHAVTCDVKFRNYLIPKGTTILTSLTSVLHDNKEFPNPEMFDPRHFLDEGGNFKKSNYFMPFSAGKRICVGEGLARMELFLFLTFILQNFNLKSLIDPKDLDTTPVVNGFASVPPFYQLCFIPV
Chain of Cytochrome P450 1A2 (Homo sapiens) (P05177 whole entry, looked up): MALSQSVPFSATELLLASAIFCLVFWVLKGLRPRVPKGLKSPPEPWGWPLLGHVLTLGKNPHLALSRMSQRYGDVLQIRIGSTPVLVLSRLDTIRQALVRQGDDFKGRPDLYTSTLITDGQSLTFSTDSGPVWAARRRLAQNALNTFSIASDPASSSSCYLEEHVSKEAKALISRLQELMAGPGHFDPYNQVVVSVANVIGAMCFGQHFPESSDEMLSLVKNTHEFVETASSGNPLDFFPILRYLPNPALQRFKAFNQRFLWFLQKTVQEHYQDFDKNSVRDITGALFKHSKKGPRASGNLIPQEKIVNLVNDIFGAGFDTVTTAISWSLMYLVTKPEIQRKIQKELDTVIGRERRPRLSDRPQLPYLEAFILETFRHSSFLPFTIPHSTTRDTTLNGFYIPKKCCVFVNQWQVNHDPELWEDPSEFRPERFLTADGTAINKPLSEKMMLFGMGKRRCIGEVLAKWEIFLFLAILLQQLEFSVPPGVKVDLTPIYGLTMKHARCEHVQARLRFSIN
Chain of Cytochrome P450 2C9 (Homo sapiens) (P11712 whole entry, looked up): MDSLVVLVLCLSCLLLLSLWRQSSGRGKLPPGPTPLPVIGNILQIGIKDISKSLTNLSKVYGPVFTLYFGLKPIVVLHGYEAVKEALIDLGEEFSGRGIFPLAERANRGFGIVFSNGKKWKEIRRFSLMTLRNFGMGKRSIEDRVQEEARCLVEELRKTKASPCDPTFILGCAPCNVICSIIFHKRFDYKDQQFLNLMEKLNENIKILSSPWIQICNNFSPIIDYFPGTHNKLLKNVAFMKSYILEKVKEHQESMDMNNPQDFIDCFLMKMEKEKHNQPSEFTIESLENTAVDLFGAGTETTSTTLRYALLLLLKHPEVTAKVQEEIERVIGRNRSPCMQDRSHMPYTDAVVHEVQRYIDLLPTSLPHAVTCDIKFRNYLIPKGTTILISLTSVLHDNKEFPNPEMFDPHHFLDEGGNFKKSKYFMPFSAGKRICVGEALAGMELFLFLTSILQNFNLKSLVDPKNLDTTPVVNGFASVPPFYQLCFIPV

## OC[C@H]1O[C@@H]2O[C@H]3[C@H](O)[C@@H](O)[C@@H](O[C@H]4[C@H](O)[C@@H](O)[C@@H](O[C@H]5[C@H](O)[C@@H](O)[C@@H](O[C@H]6[C@H](O)[C@@H](O)[C@@H](O[C@H]7[C@H](O)[C@@H](O)[C@@H](O[C@H]8[C@H](O)[C@@H](O)[C@@H](O[C@H]1[C@H](O)[C@H]2O)O[C@@H]8CO)O[C@@H]7CO)O[C@@H]6CO)O[C@@H]5CO)O[C@@H]4CO)O[C@@H]3CO
[1]
  Potency: 31.8 µM (active) and inactive
[2]
  Potency: inactive
[3]
  Potency: inactive
[4]
  Potency: inactive
[5]
  Potency: inactive

## O=C=Nc1ccc(Cc2ccc(N=C=O)cc2)cc1
[2]
  Potency: 6.98 µM (active)
[3]
  Potency: inactive
[4]
  Potency: inactive

## OCCO
[1]
  Potency: inactive
[2]
  Potency: inactive
[3]
  Potency: inactive
[4]
  Potency: inactive
[5]
  Potency: inactive

## COC(=O)CCC(=O)OC
[1]
  Potency: inactive
[2]
  Potency: inactive
[4]
  Potency: inactive
[5]
  Potency: inactive

## CN(C)c1nc(N(C)C)nc(N(C)C)n1
[4]
  Potency: inactive

## O=C(/C=C/c1ccccc1)OCc1ccccc1
[1]
  Potency: 17.8 µM (active) and 9.77 µM (active)
[2]
  Potency: 17.8 µM (active) and 13.8 µM (active)
[3]
  Potency: 11.2 µM (active) and 6.92 µM (active)
[5]
  Potency: inactive

## O=C(c1ccc(OCCN2CCCCC2)cc1)c1c(-c2ccc(O)cc2)sc2cc(O)ccc12
[4]
  Potency: 21.9 µM (active) and 43.6 µM (active)

## O=Cc1ccccc1O
[1]
  Potency: inactive
[2]
  Potency: inactive
[3]
  Potency: inactive
[4]
  Potency: inactive
[5]
  Potency: inactive

## CN1C(C(=O)Nc2ccccn2)=C(O)c2ccccc2S1(=O)=O
[1]
  Potency: inactive
[2]
  Potency: 12.7 µM (active) and 13.8 µM (active)
[3]
  Potency: inactive
[4]
  Potency: inactive
[5]
  Potency: inactive

## Cc1cc2nc3c(=O)[nH]c(=O)nc-3n(C[C@H](O)[C@H](O)[C@H](O)CO)c2cc1C
[2]
  activity change, negative = inhibition: -0.762% [at 23.6 µM] (inactive)
[5]
  Potency: inactive

## c1ccc2sc(SSN3CCOCC3)nc2c1
[1]
  Potency: 17.8 µM (active)
[2]
  Potency: 15.9 µM (active) and 11.2 µM (active)
[3]
  Potency: 20 µM (active) and 22.4 µM (active)
[4]
  Potency: inactive
[5]
  Potency: inactive

## Cc1[nH]c(=O)c(C#N)cc1-c1ccncc1
[2]
  Potency: 29.1 µM (active)
[3]
  Potency: 56.4 µM (active) and inactive
[5]
  Potency: inactive

## O=c1oc(=O)c2cc3c(=O)oc(=O)c3cc12
[2]
  Potency: inactive
[3]
  Potency: inactive
[4]
  Potency: inactive

## Cc1ccc2c(n1)Oc1ccc(C(C)C(=O)OCC(=O)N(C)C)cc1C2 (stereo unspecified)
[1]
  Potency: 17.4 µM (active)
[2]
  Potency: 21.9 µM (active)
[3]
  Potency: inactive
[4]
  Potency: inactive
[5]
  Potency: inactive

## Nc1ncnc2nc[nH]c12
[1]
  Potency: inactive
[2]
  Potency: inactive
[3]
  Potency: inactive
[4]
  Potency: inactive
[5]
  Potency: inactive

## CCCCOCCOCCO
[1]
  Potency: inactive
[2]
  Potency: inactive
[3]
  Potency: inactive
[4]
  Potency: inactive
[5]
  Potency: inactive
